# Only some compounds are listed: those with a hit (about 19% of all), similar ones and a draw of the others.
# IL1B secr inh – inflammasome signaling inhibition, IL-1 beta readout | THP-1 LPS/ATP IL-1B secretion, AlphaLISA, 16 h; active compounds read low | activity change, % at 57.5 µM | hit rate 4.7% among 360,000 | AID 743279; in the data active means activity change below about -50%; inconclusive means mostly about -30% to -49%
#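 Secreted IL-1B measured by AlphaLISA bead assay after 16 h compound exposure of THP-1 cells; compounds (final up to 57.5 uM) added 1 h before LPS (250 ng/mL) and ATP (1.25 mM) stimulation; lower signal means less secretion.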
# DT40 TDP1 no CPT – qHTS for Inhibitors of human tyrosyl-DNA phosphodiesterase 1 (TDP1): qHTS in cells in absence of CPT; hit rate 15% among 420,000; DT40 Tdp1-/- hTDP1 cells, no CPT, ATP luminescence, 48 h; Potency, µM (titrated, usually from 46.2 µM), inactives show top-dose activity change, negative = growth inhibition, hits mostly inhibitors; further: potency means the concentration at half of the fitted maximal effect; nearly all actives have a fitted effect of over 55% in size
#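 Chicken DT40 Tdp1-/- cells complemented with human TDP1, screened without camptothecin (DMSO vehicle only), 400 cells/well. Compounds pin-transferred, cells incubated at 37 °C for at least 48 hr. Growth read as ATP-dependent luminescence (CellTiter-Glo, 30 min at RT).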
# HT1080NT lethal – kills 2HG-producing HT-1080-NT fibrosarcoma cells. Potency, µM (top dose mostly 46.1 µM), without a hit: at the highest dose activity, negative = less viability, hits mostly cytotoxic. hit rate 1.6% among 360,000. HT-1080-NT fibrosarcoma viability, CellTiter-Glo ATP luminescence, 48 h;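 further: NT is the 2HG producing partner of a matched IDH1 knockdown line; potency means the concentration at half of the fitted maximal effect; 0% = DMSO-treated cells and -100% = media-only wells without cells; nearly all actives have a fitted effect of over 55% in size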
#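 Luminescent CellTiter-Glo readout after 48 hours of compound exposure at 37 degrees C defined viability of HT-1080-NT cells. Activity was normalized to DMSO wells and cell-free media wells; concentration-response curves were fitted and assigned curve classes.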
# DT40 TDP1 CPT – growth inhibition of DT40 Tdp1-/-;hTDP1 cells with camptothecin (screen for TDP1 inhibitors); Potency, µM (top dose mostly 46.2 µM), for the others: top-dose activity change, negative = growth inhibition, hits mostly inhibitors; hit rate 12% among 420,000; chicken DT40 Tdp1-/-;hTDP1 cells + 20 nM CPT, ATP luminescence, 48 h; further: potency means the concentration at half of the fitted maximal effect; nearly all actives have a fitted effect of over 55% in size
#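 Chicken DT40 Tdp1-/- cells stably complemented with human TDP1 were seeded at 400 cells/well in medium containing 20 nM camptothecin, exposed to pin-transferred compounds, and grown at 37 °C for at least 48 hr. Viability was read as ATP luminescence.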
# HT1080 IDH1KD tx – toxicity to HT-1080 IDH1 knockdown cells (counter line); hit rate 2% among 360,000; HT-1080 IDH1 knockdown viability, ATP luminescence, 48 h; Potency, µM (doses to about 46.1 µM), inactives show at the top dose activity, negative = toxicity, most hits filed as cytotoxic;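 further: potency means the concentration at half of the fitted maximal effect; 0% = DMSO wells and -100% = cell-free medium wells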
#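 In this qHTS, HT-1080 cells depleted of IDH1 are exposed for 48 h at 37 °C to compound titrations. Toxicity is scored from CellTiter-Glo luminescence, with DMSO as full viability and medium alone as none.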
# An asterisk follows results filed as active; u = inconclusive; x = no result shown. Unless noted, the call rests on the fitted dose curve; in most records, active means well fitted curve in the direction sought with a large enough effect; inconclusive means small, poorly fitted or top-dose-only effect, or another doubt; inactive means no such curve, though single readings can be large; an effect the other way counts as inactive or inconclusive. Unless noted, on the % scale 0 is the no-effect control and ±100 the full control effect.
SMILES,IL1B secr inh,DT40 TDP1 no CPT,HT1080NT lethal,DT40 TDP1 CPT,HT1080 IDH1KD tx
CCCCNc1c(-c2ccc(-c3ccc(OC)cc3)c(OC)c2)nc2ccccn12,-75*,13µM*,-11%,18µM*,-25%
CC1Cc2cc(S(=O)(=O)N3CCN(C)CC3)ccc2N1C(=O)C1CC1 (stereo not drawn),-4,10%,3%,-6%,-5%
COc1cc(C)c(S(=O)(=O)NCCCn2ccnc2)cc1C,32,18µM*,0%,15µM*,-1%
Cc1ccc(S(=O)(=O)N2C[C@@H]3[C@H]4CC[C@H](C4)[C@@H]3[C@@H](C)[C@@H]2c2cn(Cc3ccccc3)c3ccc(F)cc23)cc1,-7,21µM*,0%,21µM*,2%
CCc1ccc(S(=O)(=O)c2cn(C)c3cc(N4CCC(C)CC4)c(F)cc3c2=O)cc1,x,15µM*,x,15µM*,x
CC(C)Cn1cc(NC(=O)NCc2ccc(Cl)cc2)c2ccccc2c1=O,x,18µM*,x,u,x
COc1ccc(NC(=S)N=Nc2c(O)[nH]c3ccccc23)cc1,34,5.8µM*,-19%,8.2µM*,-7%
Cc1cccc(N2CCN(C(=O)CSc3nc4ccccc4nc3N3CC(C)OC(C)C3)CC2)c1C (stereo not drawn),16,4.1µM*,-15%,2.1µM*,-3%
Nc1c(S(=O)(=O)c2cccs2)c2nc3ccccc3nc2n1Cc1ccc2c(c1)OCO2,-67*,u,u,u,u
CC1(C(=O)NCc2ccccc2Br)CCN1Cc1ccc(-c2ccccc2)o1 (stereo not drawn),-21,u,u,u,u
CN(C)c1ccccc1C(=O)c1ccccc1N(C)C,24,4.1µM*,u,4.6µM*,4.6µM*
Cc1ccc(C2=NN(C(=O)CCCC(=O)O)C(c3ccc4c(c3)OCO4)C2)cc1 (stereo not drawn),129,9%,4%,-3%,6%
Cc1ccc(NCc2n[nH]c(=S)n2-c2ccccc2)c(C)c1,16,-25%,17%,-2%,2%
Cc1ccc(CNC(=O)C(=O)NCC(c2ccc3c(c2)OCO3)N2CCOCC2)cc1 (stereo not drawn),x,-25%,x,2%,x
COc1ccc(/C=N/Nc2nc(C)cc(-c3ccccc3)n2)c(OC)c1,23,21µM*,10%,13%,21%
CCc1nc2c(OCc3ccc(F)cc3)cccn2c1N(C)C(=O)C(C)C,2,u,2%,-25%,2%
CC1=C(C(=O)OCc2ccccc2)C(/C=C/c2ccccc2)NC(=S)N1 (stereo not drawn),u,29µM*,-24%,16µM*,u
CN(C)c1nc2c(c(=O)n(C)c(=O)n2C)n1Cc1ccccc1,43,-26%,-2%,-12%,-1%
C[C@@]12CCC=C[C@H]1[C@H](c1ccoc1)N(Cc1ccccc1)C2=O,-21,-5%,-6%,-8%,-5%
CC(=O)Nc1cccc(NC(=O)c2ccc([N+](=O)[O-])cc2Cl)c1,3,u,1%,-17%,8%
CC1CCCC(NC(=O)NC(=O)COC(=O)C2=NN(c3ccccc3)C(=O)CC2)C1C (stereo not drawn),0,6%,2%,-2%,1%
COc1ccc(N(CC(=O)NCCc2cccc(C)c2)S(=O)(=O)c2c(C)noc2C)cc1,-16,18µM*,-15%,u,3%
C/C(=N\NC(=O)C(=O)Nc1cc(Cl)ccc1Cl)c1ccncc1,3,22%,5%,7%,1%
CN1CCc2c(sc3c2c(=O)n(-c2ccccc2)c2nnc(SCc4ccc(Cl)cc4)n32)C1,-81*,u,6%,13µM*,3%
O=C(NCc1ccc(Cl)cc1)C1CCN(S(=O)(=O)Cc2ccccc2)CC1,x,-1%,x,-16%,x
COc1cc(CN2CCCCCC2)c([N+](=O)[O-])cc1OC,-4,6%,2%,3%,2%

# Screening data deposited in PubChem by National Center for Advancing Translational Sciences (NCATS).
